Shown are actives, neighbours in structure and some others; about 27% of the full set was active somewhere.
Cav32 inh – inhibitors of human Cav3.2 T-type calcium channel; O95180; Cav3.2-expressing cells, Fluo-4 calcium fluorescence FDSS; active compounds read low; B-score at 10 µM; actives 4% (n = 100,000); AID 449739;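 active = single-dose well whose peak fluorescence ratio is a statistical outlier from its plate by either plate-standardised score or position-corrected B-score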
Target sequence (O95180 whole entry, looked up): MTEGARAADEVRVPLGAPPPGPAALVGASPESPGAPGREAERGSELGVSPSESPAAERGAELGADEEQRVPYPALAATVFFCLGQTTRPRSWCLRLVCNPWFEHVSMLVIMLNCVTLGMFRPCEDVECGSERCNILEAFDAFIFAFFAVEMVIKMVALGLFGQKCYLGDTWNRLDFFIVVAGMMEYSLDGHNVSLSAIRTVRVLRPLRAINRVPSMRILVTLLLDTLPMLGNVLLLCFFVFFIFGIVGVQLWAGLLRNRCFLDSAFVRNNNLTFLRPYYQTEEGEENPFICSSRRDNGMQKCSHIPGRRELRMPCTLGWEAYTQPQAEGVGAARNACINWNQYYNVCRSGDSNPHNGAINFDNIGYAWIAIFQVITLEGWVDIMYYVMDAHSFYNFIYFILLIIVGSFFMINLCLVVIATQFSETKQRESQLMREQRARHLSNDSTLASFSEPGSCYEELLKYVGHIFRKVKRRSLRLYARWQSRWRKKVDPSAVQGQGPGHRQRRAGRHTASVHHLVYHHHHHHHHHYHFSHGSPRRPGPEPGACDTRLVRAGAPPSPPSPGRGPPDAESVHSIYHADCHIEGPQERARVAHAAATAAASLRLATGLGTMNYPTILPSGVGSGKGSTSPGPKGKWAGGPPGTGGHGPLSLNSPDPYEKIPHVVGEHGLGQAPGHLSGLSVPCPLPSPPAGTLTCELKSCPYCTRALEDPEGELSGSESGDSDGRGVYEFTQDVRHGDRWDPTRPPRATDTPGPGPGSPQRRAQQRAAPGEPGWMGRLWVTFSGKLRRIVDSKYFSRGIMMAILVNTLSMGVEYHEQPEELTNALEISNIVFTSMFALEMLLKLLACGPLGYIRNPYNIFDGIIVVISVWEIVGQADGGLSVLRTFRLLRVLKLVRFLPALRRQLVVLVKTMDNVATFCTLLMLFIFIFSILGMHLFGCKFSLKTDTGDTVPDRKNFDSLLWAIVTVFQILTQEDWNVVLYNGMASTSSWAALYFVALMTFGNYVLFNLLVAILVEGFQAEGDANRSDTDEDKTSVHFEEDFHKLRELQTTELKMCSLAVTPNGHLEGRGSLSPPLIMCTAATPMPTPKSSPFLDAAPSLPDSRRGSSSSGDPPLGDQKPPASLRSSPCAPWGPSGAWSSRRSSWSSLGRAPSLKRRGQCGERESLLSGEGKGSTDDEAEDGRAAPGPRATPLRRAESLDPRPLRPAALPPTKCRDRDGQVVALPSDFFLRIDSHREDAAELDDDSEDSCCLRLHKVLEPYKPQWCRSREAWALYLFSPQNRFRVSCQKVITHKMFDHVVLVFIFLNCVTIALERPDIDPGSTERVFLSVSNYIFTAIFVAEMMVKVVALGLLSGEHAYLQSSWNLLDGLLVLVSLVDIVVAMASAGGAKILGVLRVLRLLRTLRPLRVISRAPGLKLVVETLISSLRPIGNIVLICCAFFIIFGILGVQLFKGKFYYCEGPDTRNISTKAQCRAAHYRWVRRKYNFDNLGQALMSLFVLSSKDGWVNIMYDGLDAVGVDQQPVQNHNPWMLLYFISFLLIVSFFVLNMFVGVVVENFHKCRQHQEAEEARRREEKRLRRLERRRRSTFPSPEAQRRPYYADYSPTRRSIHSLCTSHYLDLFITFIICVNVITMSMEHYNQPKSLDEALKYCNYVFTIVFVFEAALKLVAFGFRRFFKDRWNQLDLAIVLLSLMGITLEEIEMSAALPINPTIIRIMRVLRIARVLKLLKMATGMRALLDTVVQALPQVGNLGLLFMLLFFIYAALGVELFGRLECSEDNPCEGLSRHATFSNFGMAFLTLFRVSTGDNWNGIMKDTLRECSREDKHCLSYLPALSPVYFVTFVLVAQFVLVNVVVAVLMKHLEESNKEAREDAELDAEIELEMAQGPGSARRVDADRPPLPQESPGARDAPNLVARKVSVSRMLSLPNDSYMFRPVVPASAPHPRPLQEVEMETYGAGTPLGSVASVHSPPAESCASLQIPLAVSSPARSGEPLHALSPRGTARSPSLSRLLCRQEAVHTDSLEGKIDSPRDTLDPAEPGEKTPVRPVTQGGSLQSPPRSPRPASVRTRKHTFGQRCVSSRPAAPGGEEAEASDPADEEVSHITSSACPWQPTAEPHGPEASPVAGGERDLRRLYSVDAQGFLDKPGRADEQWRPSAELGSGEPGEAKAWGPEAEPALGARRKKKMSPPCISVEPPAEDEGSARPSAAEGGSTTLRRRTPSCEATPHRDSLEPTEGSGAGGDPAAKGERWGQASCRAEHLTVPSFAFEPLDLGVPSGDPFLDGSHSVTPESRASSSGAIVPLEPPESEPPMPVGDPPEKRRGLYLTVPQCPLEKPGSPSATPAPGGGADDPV
CYP2C19 inh – blocks human cytochrome P450 2C19; P33261; inhibition, % at 5 µM; actives 21% (n = 96,000); CYP2C19 Supersomes, luciferin-H EGE luminescence, 30 min;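 active = CYP2C19 inhibition above a set limit at 5 µM in the primary screen, cut at about 50% in these data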
CYP2C19 activ – activators of human cytochrome P450 2C19 | P33261 | recombinant CYP2C19, luciferin-H EGE luminescence; active compounds read high; 0 = fully inhibited enzyme, 1 = untreated enzyme | activation factor at 5 µM | 96,000 tested, under 10 active | AID 1025;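 active = activation factor of at least 2 at 5 µM in the primary screen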
CYP2C9 inhib – inhibitors of human CYP2C9; P11712; CYP2C9 Supersomes, luciferin-H conversion, luminescence; inhibition, % at 5 µM; actives 20% (n = 96,000); AID 777;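 active = blocking of liver enzyme CYP2C9 beyond about 50% at 5 µM, limit read from the data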
CYP2C9 activ – CYP2C9 (human) activation; activation factor at 5 µM; P11712; recombinant CYP2C9, luciferin-H conversion, luminescence; active compounds read high; factor 1 = untreated enzyme, 0 = blocked; actives 1.4% (n = 96,000);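 active = activation factor of 2 or more for CYP2C9 at a 5 µM dose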
Of the large screens only hits and unclear results are named; the others gave an inactive call.

Cc1cc(C(=O)OCC(=O)N2c3ccccc3CC2C)c(C)o1 (stereo not given)	CYP2C19 inh 75
CCN(c1ccccc1)S(=O)(=O)c1ccc(Oc2ccc(-n3ccnc3)cc2)nc1	none (no result: CYP2C19 inh, CYP2C19 activ, CYP2C9 inhib, CYP2C9 activ)
O=C(CSc1cc(Cl)ccc1Cl)NCC1CCCO1 (stereo not given)	CYP2C19 inh 73.9, CYP2C9 activ 3.2
Cc1cccc(C2Nc3ccccc3C(=O)N2c2ccccc2)n1 (stereo not given)	CYP2C19 inh 71, CYP2C9 inhib 70
CCCCNC(=O)C1CCN(c2nc(OC)nc(OC)n2)CC1	none (no result: CYP2C19 inh, CYP2C19 activ, CYP2C9 inhib, CYP2C9 activ)
O=C(c1ccc(-c2ccc(Cl)cc2)o1)N1CCN(c2ccc([N+](=O)[O-])cc2Cl)CC1	CYP2C19 inh 69.8, CYP2C9 inhib 91.8 (no result: Cav32 inh)
COC(=O)Nc1nc2c(C)cccc2s1	none
Cc1nnc(NC(=O)c2ccccc2Br)s1	CYP2C9 inhib 55.2
O=S(=O)(c1ccc(Cl)cc1Br)N1CCCCC1	CYP2C19 inh 87
Cc1ccc2cc3c(NC(=O)c4ccco4)nn(CC(C)C)c3nc2c1	none
O=C(c1ccc(N2CCCC2=O)cc1)N1CCCCCC1	CYP2C19 inh 58
Cc1cc(C)n(-c2cc(-c3ccccc3)nc(C)n2)n1	none
Cc1cc(C)c(S(=O)(=O)/N=C2\C=CC(=O)C(Cl)=C2)c(C)c1	CYP2C19 inh 51
COCCNCC(=O)NCC12CC3CC(CC(C3)C1)C2	none
Cc1ccc(-c2nc3ncccn3c2Nc2ccc3c(c2)OCCO3)cc1	none
c1ccc(-c2noc(-c3cccc4ccccc34)n2)cc1	none
CCc1nc(Nc2ccc3c(c2)OCCO3)c2oc3ccccc3c2n1	none
CC(C)CC(COCc1cccc(Cl)c1)N1CCN(C(=O)c2ccc(C(F)(F)F)cc2)CCC1=O (stereo not given)	none (no result: CYP2C19 inh, CYP2C19 activ, CYP2C9 inhib, CYP2C9 activ)
C=CCn1cnc2c(NCc3ccccc3)ncnc21	CYP2C19 inh 70
O=C(CSc1ncnc2ccccc12)Nc1ccc2c(c1)OCO2	CYP2C19 inh 62
C=CCNC(=O)c1onc(CSc2ccc(C(C)C)cc2)c1C(=O)O	CYP2C9 inhib 87
C/C=C/C=[N+](\[O-])C(C)/C(=N/O)c1ccc(F)cc1 (stereo not given)	none
CC1CCCN(C(=O)C2CCN(S(=O)(=O)c3cccc4cccnc34)CC2)C1 (stereo not given)	CYP2C9 activ 3.3
O=C(CSc1nc(-c2ccco2)cc(C(F)(F)F)n1)Nc1ccc2c(c1)CCC2	none
CC(C)(C)c1[nH]nc2c1C(c1cccnc1)C(C#N)=C(N)O2 (stereo not given)	none
Cn1c(SCC(=O)NCc2ccc(F)cc2)nc2ccccc21	CYP2C9 activ 3.1
CN(C)S(=O)(=O)c1ccc(C(=O)OCC(=O)NC(=O)NCc2ccccc2)cc1	none
Cc1ccccc1CNC(=O)c1ccccc1	CYP2C19 inh 57
C/C(=C\c1ccccc1)C(=O)n1nnc2ccccc21	none
Cc1ccccc1N1C(=O)c2cccc3c(N(C)CCO)ccc(c23)C1=O	Cav32 inh -4.3, CYP2C19 inh 50
COC(=O)c1ccc(CNC(=O)/C=C/c2cc([N+](=O)[O-])ccc2OC(F)F)cc1	none
Cc1ccc(CN(C(=O)c2csnn2)C(C(=O)NC2CCCC2)c2ccc(C)o2)cc1 (stereo not given)	none (no result: CYP2C19 inh, CYP2C19 activ, CYP2C9 inhib, CYP2C9 activ)
Cn1c(Cc2cccs2)nnc1SCC(=O)N1CCCc2ccccc21	none
CCC(=O)Nc1nc2ccc(S(C)(=O)=O)cc2s1	none (no result: CYP2C19 inh, CYP2C19 activ, CYP2C9 inhib, CYP2C9 activ)
Fc1ccc(C(CCCn2nnc(-c3cccnc3)n2)c2ccc(F)cc2)cc1	Cav32 inh -4.2, CYP2C19 inh 59, CYP2C9 inhib 59
Cn1c(OCc2ccc3c(c2)OCO3)nc2c1c(=O)n(Cc1ccc(Cl)c(Cl)c1)c(=O)n2C	CYP2C9 inhib 80 (no result: Cav32 inh)
CC(C)(c1ccccc1)c1ccc(OCCn2cnc3ccccc3c2=O)cc1	Cav32 inh -6.5
CC(O)[C@H]1CNC(=O)C(=O)N1CC1CCCCC1 (stereo not given in full)	none (no result: CYP2C19 inh, CYP2C19 activ, CYP2C9 inhib, CYP2C9 activ)
Cc1cc2c(c(=O)n1C)C(Cc1ccccc1)C(C#N)=C(N)O2 (stereo not given)	CYP2C19 inh 83
O=C(NCc1ccco1)c1cc(-c2ccc(Cl)cc2)on1	none
CCOC(=O)c1c(CC(C)C)csc1NC=O	none (no result: Cav32 inh)
Cc1nc2ncnn2c(C)c1CCC(=O)Oc1ccccc1	none
CCC1=C2CC[C@H]3C(=O)NC(=O)[C@H]3[C@H]2[C@@]2(Cc3ccccc3)C(=NCC(=O)OC)OC(=O)N2C1=O	none (no result: CYP2C19 inh, CYP2C19 activ, CYP2C9 inhib, CYP2C9 activ)
CCOC(=O)C1CCN(C(=O)COc2ccc(Br)cc2)CC1	CYP2C19 inh 82, CYP2C9 inhib 65
CC(=O)c1ccc(N(C(=O)Cc2c[nH]c3ccccc23)C(C(=O)NC2CCCCC2)c2cccs2)cc1 (stereo not given)	CYP2C19 inh 65, CYP2C9 inhib 58 (no result: Cav32 inh)
O=C(Nc1cccc(F)c1)c1ccccc1	none
COc1ccc(C(=O)OCC(=O)Nc2ccc(F)cc2F)cc1OC	none
NNC(=O)Cn1c(SCc2ccccc2)nc2ccccc21	CYP2C19 inh 95.8
O=C(Nc1nc(-c2ccc(Cl)s2)cs1)c1ccncc1	CYP2C19 inh 51
COc1cccc(NC(=O)Cn2c(SCC(=O)N3CCOCC3)nc3ccccc32)c1	CYP2C19 inh 71, CYP2C9 inhib 80
O=C(Cn1c(=O)sc2ccccc21)Nc1ccc(S(=O)(=O)N2CCCCC2)cc1	none (no result: CYP2C19 inh, CYP2C19 activ, CYP2C9 inhib, CYP2C9 activ)
CCOC(=O)N1CCN(C(=S)Nc2cccc(C)c2)CC1	none
c1csc(-c2noc(COc3ccc4c(c3)CCCC4)n2)c1	none
Cc1nc(N)sc1-c1csc(Nc2ccccn2)n1	CYP2C9 inhib 61
COc1ccc2c(c1)nc1n2CN(CC2CCCO2)CN1Cc1ccccc1 (stereo not given)	none (no result: Cav32 inh)
O=C1C(Cl)=C(NCC2CCCO2)C(=O)N1Cc1ccccc1 (stereo not given)	CYP2C19 inh 60
COc1ccc(NC(=O)C2CCN(c3cc(C)nc(-c4ccccc4)n3)CC2)cc1	Cav32 inh -5.9
NCC12CC3CC(CC(O)(C3)C1)C2	none
Cc1cc(C)cc(NC(=O)N2CCCC2C(=O)Nc2ccc(-n3cnnn3)c(C)c2)c1 (stereo not given)	CYP2C19 inh 96.5
Cc1ccc(-c2nnc(SCC(=O)Nc3ccccc3F)o2)cc1	none
C/C=C1\COC(C(=O)NCc2cccc(OC)c2OC)(C(F)(F)F)C=C1C=C1CCCCC1 (stereo not given)	Cav32 inh -4.2 (no result: CYP2C19 inh, CYP2C19 activ, CYP2C9 inhib, CYP2C9 activ)
Nc1nc(CN2CCCCCC2)nc(Nc2ccccc2)n1	none
O=C(Nc1ncccc1O)c1cccc(S(=O)(=O)N2CCc3ccccc32)c1	CYP2C19 inh 72, CYP2C9 inhib 75
CCOc1cccc(C(=O)N2CCCCC2c2cccnc2)c1 (stereo not given)	CYP2C9 activ 2.1
COc1ccc(Cl)cc1C(=O)NCCN(C)C	none
CCN1CCN(c2nc3c(c(=O)[nH]c(=O)n3C)n2CCCSc2ncccn2)CC1	none
COc1cc(/C=N/NC(=O)Cn2nc([N+](=O)[O-])cc2C)cc(Br)c1OCc1ccccc1	CYP2C19 inh 58.8, CYP2C9 inhib 74.5
COc1cc(OC)cc(C(=O)Nc2cccc(N3CCCC3)c2)c1	none
S=C(NCc1ccccn1)Nc1cccc(Cl)c1	CYP2C19 inh 57
Cc1cccc(/N=C/c2c(O)c3ccccc3oc2=O)n1	none
COCCn1c(C)cc(C(=O)CSc2ccc3ccccc3n2)c1C	CYP2C19 inh 68
